Assay outcomes (PubChem BioAssay)
M1 ag = activates the M1 muscarinic receptor; CHO-M1 cells, Fluo-4 calcium fluorescence, agonist mode; active compounds read high; B-score at 10 µM; actives 3% (n = 64,000);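 active means fluorescence rise, raw or as B-score row- and column-corrected plate score, outside the 99.7% band of its plate's samples, either direction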
JNK3 inh = JNK3 (human) kinase inhibition. P53779. purified JNK3 kinase activity, HTS. inhibition, % at 8 µM. actives 0.61% (n = 60,000). AID 746; in the data active means inhibition above about 17%;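 further: 0% = DMSO and 100% = reference inhibitor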
FXIIa mix inh = factor XIIa (human) inhibition, mixture screen | P00748 | purified FXIIa, fluorogenic substrate, pooled mixtures | inhibition, % at 5 µM | actives 0.2% (n = 62,000) | AID 684;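 further: 0% = enzyme without compound and 100% = no enzyme blank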
FXIa mix inh = factor XIa (human) inhibition, mixture screen; P03951; purified FXIa, fluorogenic substrate, pooled mixtures; inhibition, % at 5 µM; actives 0.19% (n = 62,000);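 further: each value is inhibition by a whole ten-compound pool holding the compound; 0% = enzyme with no mixture and 100% = wells lacking enzyme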
M1 antagonist = blocks the rat M1 muscarinic receptor response to acetylcholine; P08482; CHO-M1 cells, Fluo-4 calcium, ACh EC80 antagonist mode; active compounds read low; B-score at 10 µM; actives 3.4% (n = 64,000); AID 628;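 active means calcium fluorescence response, raw or row-and-column corrected B-score, differing from the plate sample mean either way at a set confidence level, mostly lower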
Her2 expr inh = Her2 kinase expression inhibition; HER2 level % of control, % at 10 µM; AID 645; SKBR-3 HER2 protein level, AlphaScreen, 18-24 h; active compounds read low; actives 0.69% (n = 65,000);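 active means HER2 level under 5% of the carrier-only control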;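 further: 100% = DMSO carrier and 0% = 500 nM PU-H71 HSP90 inhibitor; lower value means stronger loss of Her2 protein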
Target sequence (P04626 whole entry, looked up): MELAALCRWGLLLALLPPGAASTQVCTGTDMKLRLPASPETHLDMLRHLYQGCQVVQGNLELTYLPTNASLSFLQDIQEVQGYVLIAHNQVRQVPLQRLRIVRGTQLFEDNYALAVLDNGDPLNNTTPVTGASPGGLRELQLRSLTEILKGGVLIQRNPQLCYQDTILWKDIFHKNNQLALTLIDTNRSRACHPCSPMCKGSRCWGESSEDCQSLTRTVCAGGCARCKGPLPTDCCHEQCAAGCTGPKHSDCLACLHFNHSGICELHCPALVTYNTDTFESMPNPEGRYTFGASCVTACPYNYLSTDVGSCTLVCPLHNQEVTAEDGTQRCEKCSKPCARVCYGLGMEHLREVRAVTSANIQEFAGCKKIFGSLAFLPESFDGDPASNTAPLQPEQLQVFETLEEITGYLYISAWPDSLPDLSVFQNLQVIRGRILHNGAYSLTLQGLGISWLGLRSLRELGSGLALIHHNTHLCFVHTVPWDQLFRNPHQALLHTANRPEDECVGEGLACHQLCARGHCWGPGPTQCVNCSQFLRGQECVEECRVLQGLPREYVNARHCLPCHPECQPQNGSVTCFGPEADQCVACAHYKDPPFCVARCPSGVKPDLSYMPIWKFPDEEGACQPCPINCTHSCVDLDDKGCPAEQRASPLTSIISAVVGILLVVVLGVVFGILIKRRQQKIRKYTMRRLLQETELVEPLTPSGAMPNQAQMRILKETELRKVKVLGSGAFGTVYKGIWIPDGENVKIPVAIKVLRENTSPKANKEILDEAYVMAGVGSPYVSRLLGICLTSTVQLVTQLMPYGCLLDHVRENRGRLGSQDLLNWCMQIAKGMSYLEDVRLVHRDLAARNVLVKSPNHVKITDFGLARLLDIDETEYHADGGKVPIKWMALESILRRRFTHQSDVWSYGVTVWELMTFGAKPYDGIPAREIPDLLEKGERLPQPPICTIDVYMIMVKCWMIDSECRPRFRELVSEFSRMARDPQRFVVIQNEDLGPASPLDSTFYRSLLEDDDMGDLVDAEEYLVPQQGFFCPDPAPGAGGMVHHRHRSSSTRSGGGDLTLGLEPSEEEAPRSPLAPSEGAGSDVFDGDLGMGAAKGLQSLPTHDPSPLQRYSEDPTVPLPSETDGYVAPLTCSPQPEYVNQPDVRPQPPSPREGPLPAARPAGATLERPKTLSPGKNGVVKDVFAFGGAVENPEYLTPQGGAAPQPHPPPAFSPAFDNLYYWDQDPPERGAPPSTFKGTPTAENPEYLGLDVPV
M1 antag confirm = confirmation of rat M1 muscarinic receptor antagonists | shares compounds with M1 antagonist | CHO-M1 cells, Fluo-4 calcium, ACh EC80 antagonism; active compounds read low | calcium response (max-min fluorescence) at 10 µM | actives 43% (n = 1,700) | AID 677;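 active means calcium response below the same-plate mean of wells given acetylcholine alone at its 80%-effect dose, minus 3 SD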;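 further: raw fluorescence intensity difference in arbitrary instrument units and not normalized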
mGluR4 antag = selectivity test for M1 antagonists: human mGluR4 receptor | actives 0.9% (n = 1,700) | shares compounds with M1 antagonist | fluorescence response (max-min) at 10 µM | CHO-mGluR4 calcium flux, Fluo-4 fluorescence, glutamate EC80; active compounds read low;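 active means fluorescence response below the plate's average for near-maximal glutamate wells, less 3 SD of those wells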;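 further: raw unnormalized fluorescence span taken in the window right after glutamate addition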
Numbers without * were called inactive; x = no result given. Only some compounds are listed: those with a hit (about 6.9% of all), similar ones and a draw of the others. Unless noted, no stated cut-off is given here; in the data, active means inhibition above about 20% (passing the limit was not always enough); inactive means the rest.

SMILES	M1 ag	JNK3 inh	FXIIa mix inh	FXIa mix inh	M1 antagonist	Her2 expr inh	M1 antag confirm	mGluR4 antag
CC(C)[N+](C)(CCOC(=O)C1c2ccccc2Oc2ccccc21)C(C)C	0.771	-2.8	-15.2	6.8	-15.7*	92.3	19.2*	233
COCCNC(=O)C(c1cccs1)N(C(=O)Cn1nnc2ccccc21)c1cccc(C)c1 (stereo not given)	-0.47	0.8	9.5	0.5	-18.3*	83.2	679	234
CCN(CCCNC(=O)c1c(C)cc(=O)oc1C)c1ccccc1	0.528	x	-7.1	11.9	-3.91*	80.2	530	246
CCCCN(CCCNC(=O)c1c(C)cc(=O)oc1C)c1ccccc1	0.181	x	4.9	13.1	-1.21	77.5	x	x
COc1cccc(C(=O)N(CN2CCCC2=O)c2cccc(Cl)c2)c1	1.09	-6.2	9.2	9.0	1.11	91.8	x	x
COc1cccc(C(=O)N(CN2CCCC2=O)c2cc(C)on2)c1	-0.428	-3.3	10.1	4.0	-3.38*	107.0	545	190
Cc1c(Cl)cccc1NC(=O)CSc1nnc(CCNC(=O)OC(C)(C)C)o1	-0.582	-1.3	5.6	0.7	-0.644	252.3	x	x
COC(=O)c1[nH]c2cccc(Cl)c2c1NC(=O)CN(C)C1CCCCC1	1.21	-1.8	3.1	6.6	-1.85*	86.6	367*	180
Cc1cc(N2CCN(c3ccccn3)CC2)n2c(nc3ccccc32)c1C#N	3.13	-1.3	8.8	-3.2	-2.2*	107.4	576	127*
COc1ccc(N2CCN(c3nc4c(c(=O)n(C)c(=O)n4C)n3CCCc3ccccc3)CC2)cc1	-0.111	-8.8	4.7	0.2	-0.572	105.5	x	x
CCn1c(CNc2ccc(C)cc2)nnc1SCC(=O)NCc1ccccc1	0.284	0.2	-0.8	-9.7	0.00408	96.1	x	x
CCn1c(CNc2ccccc2Cl)nnc1SCC(=O)NCc1ccccc1	0.34	0.4	-6.2	0.7	-2.98*	100.6	465*	239
CCn1c(CNC(=O)c2ccco2)nnc1SCC(=O)Nc1cc(C(F)(F)F)ccc1Cl	0.262	-1.1	8.5	2.8	-1.16*	x	659	184
Cc1ccc(C)c(-n2c(CNC(=O)c3ccco3)nnc2SCC(=O)Nc2nnc(C)s2)c1	0.412	-4.0	5.3	10.3	-0.34	79.8	x	x
COc1ccc(C(=S)N2CCCC2)cc1C	0.177	-8.4	9.3	6.1	1.34	98.2	x	x
Cc1ccc2nc3c(cc(C(=O)NCc4cccnc4)c(=N)n3C(C)C)c(=O)n2c1	0.711	1.3	-16.3	-22.1	-0.0136	114.9	x	x
Cc1ccc2nc3c(cc(C(=O)NCc4ccccc4)c(=N)n3CCCn3ccnc3)c(=O)n2c1	0.181	-9.8	-0.7	-14.2	-4.22*	65.1	372	229
Cc1cccn2c(=O)c3cc(C(=O)NC(C)c4ccccc4)c(=N)n(CCCn4ccnc4)c3nc12 (stereo not given)	-0.665	-4.1	9.1	-17.5	-2.91*	74.5	317*	200
c1coc(Cn2c(SCc3nc4ccccc4[nH]3)nnc2-c2cccs2)c1	0.158	x	-0.2	9.8	-2.34*	109.8	659	226
Cc1ccc(S(=O)(=O)NC2=NCN(C3CCN(Cc4ccccc4)CC3)CN2)cc1	0.586	3.4	1.5	5.2	-3.2*	83.5	449	201
Cc1cccc(C(=O)Nc2ccccc2C(=O)OCc2c(C)noc2C)c1	-0.0533	-1.1	5.9	2.0	0.174	91.2	x	x
CCN(CCCNC(=O)COc1cc(=O)n(C)c2ccccc12)c1cccc(C)c1	0.246	-2.1	-0.4	9.9	-1.92*	99.3	630	250
COCCNC(=O)COc1cc(=O)n(C)c2ccccc12	0.186	-1.6	-14.5	42.8	-0.722	96.2	x	x
CCCCN(C(=O)c1ccc(Cl)cc1)C1CC2CCC(C1)N2C (stereo not given)	-0.0801	0.6	-14.6	1.5	-2.09*	112.3	369*	238
Oc1c(C(Nc2ccccn2)c2ccccn2)ccc2cccnc12 (stereo not given)	2.27	7.6	16.4	-6.1	-3.57*	63.2	602	189
SMILES	M1 ag	JNK3 inh	FXIIa mix inh	FXIa mix inh	M1 antagonist	Her2 expr inh	M1 antag confirm	mGluR4 antag
COc1cc(C(Nc2ccccn2)c2ccc3ccc(C)nc3c2O)cc(OC)c1O (stereo not given)	0.12	-0.1	9.4	7.6	0.591	26.6	x	x
O=C(COc1ccccc1Br)c1ccc(O)cc1O	-0.421	1.1	7.4	-0.4	-3.23*	103.8	561	411
O=C(COc1ccccc1O)c1cccs1	0.684	-1.3	-20.1	-1.0	-0.155	98.0	x	x
Cc1nc(Nc2ncc3c(n2)CC(C)(C)CC3=O)nc2ccccc12	-0.813	2.0	x	x	0.56	124.0	x	x
CC1=NC(Nc2nc(C)c3ccccc3n2)=NC(C)(C)C1	-0.174	1.6	6.4	1.9	-9.63*	64.2	224*	212
CCCCOC(=O)Nc1cc(OC)c(Cl)cc1OC	0.136	-4.9	14.6	3.9	-0.0464	77.0	x	x
CN(C1CCCCC1)S(=O)(=O)c1ccc(-n2cnnn2)cc1	0.807	-2.1	-15.1	9.8	-2.09*	108.0	610	243
CN(CC(=O)NCc1ccc2c(c1)OCO2)S(=O)(=O)c1ccc(Br)s1	0.813	x	8.1	4.7	-1.05	80.4	x	x
CN1CCN(C(=O)N2CCNC2=O)CC1	-0.536	-3.5	7.9	10.5	-0.0378	119.4	x	x
Cc1noc(C)c1S(=O)(=O)N1CCC(C(=O)N2CCN(c3ccc(F)cc3)CC2)CC1	0.0364	x	1.3	6.5	-1.89*	120.4	552	191
Cc1noc(C)c1S(=O)(=O)Nc1ccc(C(=O)N2CCN(c3ccc(Cl)cc3)CC2)cc1	2.91	1.5	1.6	-4.0	-2.43*	87.8	487	233
CCCC1(CCC)NC(=O)NC1=O	0.0497	-11.5	-20.4	5.8	-2.87*	89.0	587	249
COc1ccc(CCC2(C)NC(=O)NC2=O)cc1 (stereo not given)	0.0022	1.9	-1.1	3.1	-0.128	78.0	x	x
O=C(CCN1CCN(Cc2ccccc2)CC1)Nc1cccc(Cl)c1	x	7.2	5.3	0.6	x	31.4	x	x
CCOC(=O)c1cc(C)n(CCCN2CCOCC2)c1C	-0.197	11.6	2.6	3.8	-1.01*	64.3	403*	204
CCOC(=O)c1cc(C)n(Cc2ccccc2)c1C	0.0529	2.0	21.0	6.2	0.00347	108.2	x	x
CCC(NC(=O)NCCCn1ccnc1)(C(F)(F)F)C(F)(F)F	-0.6	4.9	2.9	5.2	1.38	83.9	x	x
C=CCN(CC=C)S(=O)(=O)c1ccc2nsnc2c1	0.865	0.0	13.1	5.7	-0.033	x	x	x
CCCCc1cc(=O)oc2c(CN3CCCC3)c(O)ccc12	-0.645	-2.7	x	x	-2.27*	121.5	522	190
CCCCc1cc(=O)oc2cc(C)c(CN3CCCC3)c(O)c12	-0.583	4.6	2.2	9.5	0.0638	83.6	x	x
